Source: PubChem BioAssay (National Center for Advancing Translational Sciences (NCATS))
Pol iota inh = qHTS for Inhibitors of Polymerase Iota; DNA polymerase iota (Homo sapiens), Q9UNA4; Pol iota fluorescent replication assay, 10 min; Potency, µM (series often up to 115 µM), for the others: at the top dose activity, negative = inhibition, usual class: inhibitors; hit rate 1% among 390,000; AID 588590, 2011; further: potency means the concentration at half of the fitted maximal effect
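Pol iota at 10 nM preincubated 15 min with compounds at room temperature; reaction started with fluorescent substrate, 50 nM final. Fluorescence read kinetically at 0 and 10 min; buffer-only wells as negative control.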
Pol kappa inh-1 = qHTS for Inhibitors of Polymerase Kappa; DNA polymerase kappa (Homo sapiens), Q9UBT6; purified Pol kappa, fluorescent DNA synthesis assay, 10 min; Potency, µM (top dose mostly 107 µM), inactives show top-dose activity, negative = inhibition, usual class: inhibitors; hit rate 0.53% among 400,000; further: potency means the concentration at half of the fitted maximal effect; on the % scale 0 is the no-effect control and ±100 the full control effect
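50 nM final substrate added after 15 min RT preincubation of 10 nM Pol kappa with compound; fluorescence read at 0 and 10 min.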
Pol eta inh-1 = qHTS for Inhibitors of Polymerase Eta; recombinant Pol eta, fluorescent DNA replication assay; Potency, µM (series often up to 114 µM), without a hit: at the highest dose activity change, negative = inhibition, most hits filed as inhibitors; hit rate 1.2% among 390,000; AID 588591, 2011; further: potency means the concentration at half of the fitted maximal effect; on the % scale 0 is the no-effect control and ±100 the full control effect
Target sequence (Q9Y253 whole entry, looked up): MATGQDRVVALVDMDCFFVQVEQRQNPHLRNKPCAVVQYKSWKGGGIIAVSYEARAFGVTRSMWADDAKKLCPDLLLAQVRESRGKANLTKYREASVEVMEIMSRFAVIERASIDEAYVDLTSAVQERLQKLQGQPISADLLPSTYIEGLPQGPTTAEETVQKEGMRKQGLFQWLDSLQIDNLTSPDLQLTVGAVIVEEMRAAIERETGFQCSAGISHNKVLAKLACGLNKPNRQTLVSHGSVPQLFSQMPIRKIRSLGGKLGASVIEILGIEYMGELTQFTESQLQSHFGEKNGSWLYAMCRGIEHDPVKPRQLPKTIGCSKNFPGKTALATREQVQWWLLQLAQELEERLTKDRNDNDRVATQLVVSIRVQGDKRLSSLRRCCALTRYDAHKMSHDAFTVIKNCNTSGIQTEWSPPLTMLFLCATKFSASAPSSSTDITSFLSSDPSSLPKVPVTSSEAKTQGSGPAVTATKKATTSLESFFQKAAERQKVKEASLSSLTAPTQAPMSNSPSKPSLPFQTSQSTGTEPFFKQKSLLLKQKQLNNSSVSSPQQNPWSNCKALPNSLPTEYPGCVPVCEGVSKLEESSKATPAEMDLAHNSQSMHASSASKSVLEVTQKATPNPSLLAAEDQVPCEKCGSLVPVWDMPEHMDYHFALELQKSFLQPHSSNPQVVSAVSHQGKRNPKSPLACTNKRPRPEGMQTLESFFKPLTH
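Pol eta (10 nM) was preincubated with compounds for 15 min at room temperature, after which fluorescent replication substrate (50 nM final) was added to start the reaction. Fluorescence was read kinetically at 0 and 10 min.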
PI5P4Ka inh = qHTS for Inhibitors of phosphatidylinositol 5-phosphate 4-kinase (PI5P4K). Phosphatidylinositol 5-phosphate 4-kinase type-2 alpha (Homo sapiens), P48426. PI5P4Kalpha enzyme, ADP-Glo luminescence, 60 min; hits give low values. max response, %. hit rate 1.2% among 330,000; active means max response of -50% or lower; inconclusive means between -30% and -50%; inactive means -30% or higher; further: value at the top dose of about 77 µM; on the % scale 0 is the no-effect control and ±100 the full control effect
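ADP-Glo luminescence end-point after a 60 min room-temperature kinase reaction. PI5P4Kalpha and substrate in HEPES pH 7.4 buffer with EGTA, 0.1% CHAPS and 5% DMSO; ATP at 5 microM final.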
WRN inhibitor = qHTS for Inhibitors of WRN Helicase; WRN helicase unwinding, fluorescent forked duplex, kinetic; Potency, µM (highest dose often 114 µM), inactives show at the highest dose activity change, negative = inhibition, usual class: inhibitors; hit rate 0.46% among 360,000; AID 651768, 2012; further: potency means the concentration at half of the fitted maximal effect; on the % scale 0 is the no-effect control and ±100 the full control effect; nearly all actives have a fitted effect of over 55% in size
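Fluorescence dequenching readout, ex 525 nm/em 598 nm, kinetic mode: forked duplex DNA (100 nM final) with adjacent fluorophore and quencher unwound by WRN (20 nM final) with 2 mM ATP. Compound preincubation 15 min, room temperature.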
POLB inh = qHTS Assay for Inhibitors of DNA Polymerase Beta. Potency, µM (series often up to 114 µM), inactives show top-dose activity change, negative = inhibition, hits mostly inhibitors. hit rate 1.3% among 340,000. P06746. Pol beta primer extension/strand displacement, fluorescence kinetic; further: potency means the concentration at half of the fitted maximal effect; on the % scale 0 is the no-effect control and ±100 the full control effect
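Enzyme-only controls used 10 nM Pol beta; buffer lacking enzyme served as negative control. Compound preincubated 15 min, then 50 nM substrate added; 0 and 10 min reads at room temperature.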
TbPGK inh = qHTS for inhibitors of Phosphogylcerate Kinase: Hit Validation Screen. AID 686980, 2013. Potency, µM (doses to about 57.5 µM), for the others: at the highest dose activity change, negative = inhibition, hits mostly inhibitors. hit rate 79% among 500. shares compounds with Pol kappa inh-1. TbPGK coupled GAPDH assay, Kinase-Glo luminescence; further: potency means the concentration at half of the fitted maximal effect; on the % scale 0 is the no-effect control and ±100 the full control effect; nearly all actives have a fitted effect of over 65% in size
Pol iota confirm = qHTS for Inhibitors of Polymerase Iota: Confirmatory Assay for Cherry-picked Compounds | shares compounds with Pol kappa inh-1 | Pol iota primer extension, TAMRA/BHQ fluorescence | Potency, µM, usual class: inhibitors | hit rate 77% among 1,500 | AID 720496, 2013; further: potency means the concentration at half of the fitted maximal effect
GALK confirm = Confirmation Assay for Inhibitors of Human Galactokinase (GALK). purified GALK, Kinase-Glo ATP depletion luminescence. shares compounds with Pol eta inh-1. hit rate 70% among 150. Potency, µM (highest dose often 115 µM), inactives show at the top dose activity, negative = inhibition, hits mostly inhibitors. AID 2015, 2009
GALK redox cs = Confirmatory Assay for Inhibitors of Human Galactokinase (GALK): Phenol-HRP redox assay counterscreen; shares compounds with Pol eta inh-1; Phenol red-HRP H2O2 redox cycling, absorbance 600 nm; Potency, µM (top dose mostly 115 µM), inactives show top-dose activity change, negative = H2O2 signal, hits mostly inhibitors; hit rate 40% among 150
HEK293 tox = Secondary Assay for Inhibitors of Human Galactokinase (GALK): HEK-293 Cell Viability Assay | hit rate 10% among 170 | shares compounds with Pol eta inh-1 | AID 2547, 2010 | Potency, µM (series often up to 46.1 µM), for inactives: top-dose activity change, negative = cytotoxicity, actives largely listed as inhibitors | HEK-293 viability, ATP luminescence (CellTiter-Glo), 24/48 h; further: potency means the concentration at half of the fitted maximal effect; on the % scale 0 is the no-effect control and ±100 the full control effect
Pol kappa inh-2 = qHTS for Inhibitors of Polymerase Kappa: Confirmatory Assay for Cherry-picked Compounds; shares compounds with Pol eta inh-1; purified Pol-kappa, fluorescent strand-displacement substrate; Potency, µM, most hits filed as inhibitors; hit rate 76% among 920; AID 720501, 2013; further: potency means the concentration at half of the fitted maximal effect
Pol eta inh-2 = qHTS for Inhibitors of Polymerase Eta: Confirmatory Assay for Cherry-picked Compounds; Potency, µM, hits mostly inhibitors; hit rate 64% among 2,600; AID 720502, 2013; shares compounds with Pol eta inh-1; Pol eta primer extension, TAMRA/BHQ fluorescence, 10 min; further: potency means the concentration at half of the fitted maximal effect
* hit, by the source's call; ? = inconclusive; nt = no result shown; [ ] = dose if it differs, or a comment. Sampled rows, rich in hits. Any-hit rate of the full collection: about 2.8%. Unless noted, the call rests on the fitted dose curve; in most records, active means well fitted curve in the direction sought with a large enough effect; inconclusive means small, poorly fitted or top-dose-only effect, or another doubt; inactive means no such curve, though single readings can be large; an effect the other way counts as inactive or inconclusive.

SMILES	Pol iota inh	Pol kappa inh-1	Pol eta inh-1	PI5P4Ka inh	WRN inhibitor	POLB inh	Pol iota confirm	Pol eta inh-2	others
COc1ccc(-n2c(SCC(=O)NCc3ccc(F)cc3)nc3c([nH]c4ccccc43)c2=O)cc1	5%	2%[60.1 µM]	-7%	nt	nt	1%	nt	nt
Cc1ccc(N2CC(NC(=O)c3ccc(S(=O)(=O)N4CCOCC4)cc3)CC2=O)cc1C (stereo not given)	29%	-1%[60.1 µM]	-19%	nt	nt	1%	nt	nt
CC1(C)CC(=O)C2=C(C1)NC(Nc1nc3ccccc3o1)=NC2c1cccnc1 (stereo not given)	18%	-21%	nt	nt	nt	nt	nt	nt	HEK293 tox=9%
CC(OC(=O)c1ccccc1OCC(=O)Nc1ccc(Br)cc1)C(=O)NC1CCCC1 (stereo not given)	-4%	5%	nt	nt	nt	nt	nt	nt
Cc1ccc(CN2C(=O)N/C(=C\c3ccc(-c4ccc(C(=O)O)cc4C)o3)C2=O)cc1	-95%	79µM*	18µM*	-23	?	20µM*	21*	27*
O=C1NN(c2ccccc2)C(=O)/C1=C/c1ccc(-c2ccc(C(=O)O)cc2)o1	3.5µM*	18µM*	7.1µM*	?	50µM*	?	24*	27*
CS(=O)(=O)N1CCN(c2ccc([N+](=O)[O-])c(NCc3ccc(Cl)cc3)c2)CC1	8.9µM*	?	?	2	?	?	38*	85*
O=C(CCS(=O)(=O)c1ccc(Br)cc1)NCCc1ccccc1	50µM*	?	20µM*	-4	?	?	?	48*	Pol kappa inh-2=17*
CCn1c(CCc2nc3ccccc3[nH]2)n[nH]c1=S	29%	-1%	-2%	5	-3%	8%	nt	nt
CC(=O)Nc1sc2c(c1-c1nc3ccccc3s1)CCNC2	nt	nt	nt	nt	nt	nt	21*	nt	Pol kappa inh-2=8.4*
Cc1ccc(C)n1-c1cccc(C(=O)O)c1	nt	nt	nt	nt	nt	1µM*	8.4*	0.17*	Pol kappa inh-2=?
CC(=O)Nc1sc2c(c1-c1nc3ccccc3s1)CCN(C(C)C)C2	?	?	?	4	-25%	3.5µM*	19*	nt	Pol kappa inh-2=12*
O=C(O)c1ccc(-c2ccc(/C=c3/sc4nc5ccccc5n4c3=O)o2)cc1Cl	3.2µM*	10µM*	1.6µM*	-64*	?	4µM*	15*	6*	TbPGK inh=12µM*;Pol kappa inh-2=3*
COc1ccc2[nH]c3c(=O)n(Cc4ccc(C(=O)NCC5CCCO5)cc4)c(=S)[nH]c3c2c1 (stereo not given)	?	-32%	18µM*	-4	?	89µM*	?	76*
Nc1ncnc2c1nc(Sc1ccc(Cl)cc1)n2[C@H]1OC2COP(=O)(O)O[C@H]2[C@@H]1O (stereo not given in full)	40%	4%	nt	nt	nt	nt	nt	nt
CN(Cc1ccccc1)C(=O)C1CCN(S(=O)(=O)c2cc([N+](=O)[O-])ccc2Cl)CC1	?	-6%	-11%	-1	-10%	-2%[57.1 µM]	nt	nt
CC(C)=CCc1c(O)cc2oc(C)cc(=O)c2c1O	nt	-5%[60.1 µM]	nt	nt	nt	nt	nt	nt
O=C(/C=C/c1ccccc1)NCCc1ccccc1	?	?	20µM*	?	-11%	25µM*	?	67*	TbPGK inh=21µM*
O=C(CSc1nnc(SCc2ccccc2Cl)s1)N/N=C/c1c[nH]c2ccccc12	7%	-7%	?	-6	-34%	4%	nt	nt
Cc1oc(-c2ccccc2)nc1C(=O)O	13%	-11%	9%	1	-1%	22%	nt	nt
Cn1c2ccccc2c2cc(/C=N/NC(=O)c3cc(O)ccc3O)ccc21	10µM*	50µM*	10µM*	-90*	22µM*	10µM*	?	54*
COc1ccc2nc(C)cc(N/N=C/c3cccc(OC)c3O)c2c1	?	79µM*	?	-9	?	?	30*	27*	Pol kappa inh-2=?
Cc1ccc(-c2nc3ccccc3n2C)o1	27%	-12%	0%	nt	0%	-2%	nt	nt	TbPGK inh=?
Cc1ccc2nc(/C(C#N)=C/c3cccc(Br)c3)[nH]c2c1	?	-19%	56µM*	nt	nt	22µM*	42*	60*	Pol kappa inh-2=17*
NNc1nc2c(Cl)c(Cl)ccc2s1	14µM*	?	?	?	?	?	67*	nt	TbPGK inh=?
Cc1cc2n(n1)CCCN2C(=O)Nc1ccc(C)c(Cl)c1	10%	-3%	nt	nt	nt	19%	nt	nt
